Shown are actives, neighbours in structure and some others; about 10% of the full set was active somewhere.
12-hLO inh: blocks human 12-lipoxygenase activity; P18054; purified 12-hLO, xylenol orange hydroperoxide absorbance; Potency, µM (top dose mostly 57.1 µM), hits mostly inhibitors; 150,000 tested, 0.12% active; AID 1452; active = well fitted inhibition curve with a large enough effect; inconclusive = small, poorly fitted or top-dose-only effect; note: nearly all actives have a fitted effect of over 55% in size
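150 nM 12hLO, 25 mM Hepes pH 7.0 + 0.01% Triton X-100; cpd preinc 15 min RT; 40 uM arachidonic acid, 30 min RT; Fe-XO 30 min; A573/A405 ratio as read-out.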
HPGD inh: inhibitors of human 15-hydroxyprostaglandin dehydrogenase (HPGD); P15428; purified HPGD, NADH fluorescence kinetic, PGE2 substrate; Potency, µM, hits mostly inhibitors; 150,000 tested, 4.3% active
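NADH formation kinetics: reaction with 30 uM PGE2 and 1 mM NAD+ (final), 20 nM enzyme, Tris-HCl pH 8 with Tween 20, after 15 min compound preincubation at room temperature. Fluorescence change, last versus first of five reads.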
ALDH1A1 inh: inhibitors of human aldehyde dehydrogenase 1A1 | P00352 | Purified ALDH1A1, NADH fluorescence, propionaldehyde substrate | Potency, µM (titrated, usually from 75.3 µM), hits mostly inhibitors | 220,000 tested, 7.3% active | AID 1030
Target sequence (P00352 whole entry, looked up): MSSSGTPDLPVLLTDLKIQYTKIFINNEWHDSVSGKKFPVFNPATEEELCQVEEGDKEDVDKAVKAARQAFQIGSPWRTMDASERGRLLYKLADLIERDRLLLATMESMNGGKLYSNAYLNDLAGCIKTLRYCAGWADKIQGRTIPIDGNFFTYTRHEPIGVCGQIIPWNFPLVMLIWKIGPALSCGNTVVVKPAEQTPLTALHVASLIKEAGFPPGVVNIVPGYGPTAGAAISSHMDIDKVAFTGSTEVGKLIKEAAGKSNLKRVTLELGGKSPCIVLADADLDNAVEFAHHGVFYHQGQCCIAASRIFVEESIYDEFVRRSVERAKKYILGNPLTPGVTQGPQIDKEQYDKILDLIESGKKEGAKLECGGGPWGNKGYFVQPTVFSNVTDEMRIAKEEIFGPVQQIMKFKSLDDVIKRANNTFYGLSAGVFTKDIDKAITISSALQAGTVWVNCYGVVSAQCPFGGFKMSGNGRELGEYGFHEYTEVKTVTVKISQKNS
PNC inhibitor: inhibitors of perinucleolar compartment assembly; PC3M PTB-GFP, PNC prevalence imaging, 16 h; hits give low values; activity change (PNC), negative = inhibition, % at 10 µM; 140,000 tested, 3.1% active;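 active = readout at or below -70, meaning at least 70% loss of cells showing the perinucleolar compartment, a nuclear body marking cancer cells; inconclusive = readout between -30 and a set limit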
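Read-out is percentage of cells bearing a perinucleolar compartment, from automated 20x imaging of fixed, Hoechst-stained PC3M PTB-GFP cells. Cells were seeded 4 h, then exposed 16 h to compound (23 nl of library stock) in duplicate plates.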
LMNA splice mod: modulators of lamin A splicing | Potency, µM (highest dose often 46.1 µM), actives largely listed as inhibitors | HeLa LMNA splicing GFP/RFP minigene ratio, 48 h | 200,000 tested, 0.01% active | AID 1487; active = well fitted inhibition curve with a large enough effect in the signal ratio, with a control signal flat, not every such curve was filed as active; inconclusive = small, poorly fitted or top-dose-only effect, or effect the other way, or a change in a side signal; the % refers to the signal ratio
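S3 HeLa cells stably expressing lamin A-EGFP splicing minigene plus DsRed2, 600 cells/well, 48 h compound exposure at 37C. Laser-scanning cytometry; analysed as GFP (500-530 nm)/RFP (575-640 nm) total intensity ratio; 0.5% DMSO vehicle.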
Numbers stand for hits; - = inactive; ? = inconclusive; . = no result given; [ ] = remark or other dose. Unless noted, calls come from the whole dose curve; as a rule, active = well fitted inhibition curve with a large enough effect (not every such curve was filed as active); inconclusive = small, poorly fitted or top-dose-only effect, or another doubt; inactive = no such curve, though single readings can be large or run the other way.

SMILES | 12-hLO inh | HPGD inh | ALDH1A1 inh | PNC inhibitor | LMNA splice mod
CC(Sc1nc2ccccc2o1)C(=O)O (configuration not stated) | - | - | - | - | -
COc1cc(NC(=O)CCc2c(C)nn(-c3ccc(N4CCCCC4)nn3)c2C)cc(OC)c1OC | . | . | . | . | -
CCS(=O)(=O)c1nc(S(=O)(=O)c2ccc(Cl)cc2)c(NCCOC)s1 | . | . | 4.47µM | . | .
CCN(CC)c1ccc(CN2CCC(C(=O)NCc3ccc(C)cc3)CC2)cc1 | . | . | 14µM | . | .
CCCCN1C(=O)C(O)(CC(=O)c2ccco2)c2cc(Br)ccc21 (configuration not stated) | - | - | 8.9µM | - | ?
O=C(Cn1cnc2c(nnn2Cc2ccccc2)c1=O)N1CCN(c2ccccc2)CC1 | - | - | - | ? | -
CC(C)CCn1c(CN2CCOCC2)nc2c1c(=O)n(C)c(=O)n2C | - | - | 14µM | ? | -
O=C(O)[C@@H](O)[C@@H](O)[C@H](O)C(=O)CO | -[11.4 µM] | - | -[13.5 µM] | . | -
COc1cc(/C=N/Nc2snc(SC)c2C#N)cc(OC)c1OC | - | ? | ? | -105 | -
O=C(COC(=O)c1ccc([N+](=O)[O-])o1)Nc1cccc(S(=O)(=O)N2CCCCC2)c1 | . | . | 11µM | . | -
CC1CCCN(C(=O)CSc2nnc(-c3c[nH]c4ccccc34)o2)C1 (configuration not stated) | - | 15.8µM | 14.1µM | ? | -
CCOc1cccc2sc(N3CCN(C(=O)c4ccc5c(c4)CCCC5)CC3)nc12 | . | . | . | . | -
CC(=O)C1=C(C)NC(SCSc2ccccc2)=C(C#N)C1c1cccnc1 (configuration not stated) | - | - | ? | -86 | -
COC(=O)C(C(=O)OC)C1c2ccccc2C=C(C)N1C(=O)OC (configuration not stated) | -[11.4 µM] | - | -[13.5 µM] | . | -[9.22 µM]
O=C(NNC(=S)Nc1ccccc1)c1cccc(Br)c1 | - | - | 20µM | - | -
Cc1cc(=O)[nH]c(SCc2nnc(-c3ccccc3)o2)n1 | - | - | - | - | -
CN(C(=O)CCl)C1CCCc2ccccc21 (configuration not stated) | . | . | 0.4µM | . | .
COc1ccc(C)cc1NC(=O)N1CCC(CN2CCC(C)CC2)CC1 | . | . | . | . | -
COC(=O)CCC(=O)Nc1sc2c(c1C#N)CCCC2 | - | . | 11.2µM | ? | -
CC1(C)Oc2ccccc2OC1(O)c1ccc2ccccc2n1 (configuration not stated) | - | - | - | -113 | -
COc1ccc(-c2c3c(=O)n(C)c(=O)n(C)c3cn2-c2ccccc2)cc1 | - | - | ? | -90.9 | -
CC1CC(C)CN(Cc2nc3c(c(=O)n(C)c(=O)n3C)n2CCN2CCOCC2)C1 (configuration not stated) | - | - | 7.9µM | - | -
COc1ccc(-c2csc(Cc3nnc4n3CCCCC4)n2)cc1 | - | - | - | ? | -
COc1ccc(-n2cc(C(=O)NC(C)c3ccccc3)c3ccccc3c2=O)cc1 (configuration not stated) | . | . | . | . | -
CC(=O)c1cccc(NC(=S)NC(=O)c2ccc(C)cc2)c1 | . | . | ? | . | -
SMILES | 12-hLO inh | HPGD inh | ALDH1A1 inh | PNC inhibitor | LMNA splice mod
CC(=O)c1cccc(NC(=O)Cn2ccn3nc(-c4ccccc4)cc3c2=O)c1 | . | . | . | . | -
Clc1ccc(OCc2nn3c(-c4ccccc4)nnc3s2)c(Cl)c1 | - | ? | ? | ? | -
C=CC(C)(C)c1[nH]c2ccccc2c1C1=C(O)C(=O)C(c2c[nH]c3c(CC=C(C)C)cccc23)=C(O)C1=O | ? | 25µM | ? | . | .
Cn1nc(CC(=O)Nc2ncc(Br)s2)c2ccccc2c1=O | - | - | - | -118.9 | ?
Cc1ccc(-c2cc(C(F)(F)F)n3nc(C(=O)NCC45CC6CC(CC(C6)C4)C5)cc3n2)cc1 | . | . | . | . | -
Cc1ccccc1/C(N)=N/OC(=O)N1c2ccccc2Sc2ccccc21 | ? | 18µM | - | - | -
CCCC1=NN2C(=N)/C(=C\c3ccc(SCc4ccco4)o3)C(=O)N=C2S1 | - | 22µM | 22µM | - | -
CCC(=O)N(Cc1cc2ccc(C)cc2n2nnnc12)C1CCCCC1 | - | - | 5.01µM | - | -
COc1ccccc1N1C(=O)CC(Sc2nc(C)cc(C)n2)C1=O (configuration not stated) | - | - | - | - | -
Cc1ccc(S(=O)(=O)/N=C2/NC(=O)/C(=C/c3cccnc3)S2)cc1 | - | 20µM | - | - | -
O=C(CS(=O)(=O)c1cccc2nsnc12)NCc1ccccc1Cl | . | . | . | . | -
CCc1sc(/C=C(/C#N)C(N)=S)cc1[N+](=O)[O-] | . | . | 2.24µM | . | -
Cc1cc(C)c2sc(C)[n+](CCCS(=O)(=O)[O-])c2c1 | . | . | - | . | .
Cc1ccc(C(=O)OCC(=O)NCCN2C(=O)CSC2=O)cc1 | - | - | - | ? | -
Cc1ccc(N/N=C(/Sc2nnnn2-c2ccccc2)C(=O)c2ccccc2)cc1 | - | - | 3.16µM | - | -
COc1ccc(NC(=O)CCS(=O)(=O)c2cc3c4c(c2)CCN4C(=O)CC3)c(OC)c1 | . | . | . | . | -
Cn1ccnc1SCC(=O)NC12CC3CC(CC(C3)C1)C2 | - | - | ? | -126.5 | -
COc1ccc(/C=C2\C(=O)ON=C2c2cccc([N+](=O)[O-])c2)cc1 | . | . | 17.8µM | . | .
N#C/C(=C/c1ccc(N2CCOCC2)o1)c1nc2ccccc2[nH]1 | - | - | - | ? | ?
COc1ccc(NC(=O)CSc2nnc(Cc3cccn3C)n2-c2ccc(F)cc2)cc1OC | - | - | 25µM | - | -
COc1ncc2nc(-c3cccs3)c(=O)n(Cc3cccs3)c2n1 | . | . | ? | . | -
CC(=O)c1cn(Cc2ccccc2)c(=O)[nH]c1=O | . | . | - | . | -
c1ccc2sc(Cc3nnc4n3CCCCC4)nc2c1 | - | - | - | -82 | -
COCC(C)NC(C(=O)Nc1cccc(C(C)=O)c1)c1ccccc1 (configuration not stated) | . | . | 14µM | . | -
CC(C)N(Cc1ccccc1)C(=O)Cn1ncc2c([nH]c3ccccc32)c1=O | . | . | . | . | -
CC(=O)Nc1ccc(NC(=O)c2ccco2)cc1 | - | - | - | ? | -
CCOC(=O)CCCOC(=O)c1ccc(S(=O)(=O)N(C)C)cc1 | - | - | - | -100 | -
COc1ccc(-n2c(=O)c(-c3cccc(F)c3)nc3cncnc32)cc1 | . | . | - | . | -
COc1ccc2cc(CN(CCc3ccccc3)Cc3nnnn3Cc3ccco3)c(=O)[nH]c2c1 | ? | - | 0.079µM | - | -
C[C@H](CCC(=O)NN)[C@@H]1CC[C@@H]2[C@H]3CC[C@H]4C[C@@H](O)CC[C@@]4(C)[C@@H]3CC[C@]21C | -[11.4 µM] | - | -[13.5 µM] | . | .

High-throughput results as filed in PubChem BioAssay.
